TEAD-YAP inh: TEAD-YAP interaction inhibition, primary screen, TEAD-YAP interaction inhibitor project, luminescence, HEK-TIYL cells. TEAD-Gal4/YAP UAS-luciferase luminescence. inhibition, % at 9.12 µM. 1.4% of 640,000 active; in the data active means inhibition above about 32%;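 further: 0% = median of test compound wells and 100% = reference inhibitor wells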
MITF inh: MITF inhibitors, primary screen, biochemical, AlphaScreen, human | Microphthalmia-associated transcription factor (Homo sapiens), O75030 | AlphaScreen MITF homodimerization, bead proximity signal | inhibition, % at 2.6 µM | 0.91% of 650,000 active; in the data active means inhibition above about 50%;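 further: 0% = vehicle wells with protein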
FBW7 act: FBW7 E3 ligase activators, primary screen, biochemical, AlphaScreen, human | AID 1259310, 2017 | normalized activity (activation), % at 26.1 µM | F-box/WD repeat-containing protein 7 (Homo sapiens), Q969H0 | 0.13% of 650,000 active | AlphaScreen FBW7–phospho-cyclin E peptide binding, activator screen; in the data active means normalized activity above about 1.9%;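 further: purified mutant Fbw7 with reduced substrate affinity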
GPR151 activ: activators of human GPR151, primary screen, cell-based, PathHunter beta-arrestin, luminescence; G-protein coupled receptor 151 (Homo sapiens), Q8TDV0; 1% of 650,000 active; activation, % at 11.2 µM; PathHunter beta-arrestin GPR151 cells; in the data active means activation above about 4.9%;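 further: 0% = median of compound wells and 100% = cells with positive control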
Target sequence (Q8TDV0 whole entry, looked up): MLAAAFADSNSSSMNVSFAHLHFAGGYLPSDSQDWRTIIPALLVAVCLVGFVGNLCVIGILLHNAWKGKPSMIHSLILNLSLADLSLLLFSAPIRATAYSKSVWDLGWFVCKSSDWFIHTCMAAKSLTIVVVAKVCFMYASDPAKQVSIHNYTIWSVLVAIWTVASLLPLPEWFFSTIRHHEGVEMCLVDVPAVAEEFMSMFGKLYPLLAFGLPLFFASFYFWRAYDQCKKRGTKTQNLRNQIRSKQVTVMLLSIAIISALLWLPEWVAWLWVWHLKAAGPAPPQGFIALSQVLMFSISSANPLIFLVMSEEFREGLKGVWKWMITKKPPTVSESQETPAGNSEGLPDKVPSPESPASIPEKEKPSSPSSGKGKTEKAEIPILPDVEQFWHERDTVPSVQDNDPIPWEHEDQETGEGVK
GPR151 confirm: GPR151 activators, triplicate retest, confirmation, cell-based, PathHunter beta-arrestin, luminescence; shares compounds with GPR151 activ; GPR151 PathHunter beta-arrestin cells, 90 min; % of EA-reagent control over plate median; activation, % at 11.2 µM; 6,700 tested, under 10 active;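 active means mean percent activation across replicates above the confirmation screen cutoff of 4.91%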
GPR119 counter: GPR119 activators in beta-arrestin cells, counter-screen for GPR151 activator project, cell-based, PathHunter beta-arrestin, luminescence, triplicate. shares compounds with GPR151 activ. 90 min; 0 = compound-well median, 100 = enzyme-acceptor control. activation, % at 11.2 µM. 0.3% of 6,700 active. AID 1508611, 2020;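 active means mean percent activation in the counterscreen above 29.09%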;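 further: counterscreen on off-target GPR119 to flag nonselective hits from the GPR151 activator screen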
* hit, by the source's call; ! = not confirmed by another sample. Compounds with a hit are over-represented: about 3.5% of the library has one in this group of screens.

Results for COc1ccc(S(=O)(=O)NNC(=O)Nc2ccc(Cl)cc2)cc1 ?
TEAD-YAP inh: -4; MITF inh: -5; FBW7 act: 0; GPR151 activ: 8.3*; GPR151 confirm: 1; GPR119 counter: 9

What do the screens show for `COc1cc(N(C)C)c([N+](=O)[O-])cc1C(=O)NCCN1CCN(c2ccccc2)CC1`?
TEAD-YAP inh: 3; MITF inh: 8; FBW7 act: 1; GPR151 activ: 5.8*; GPR151 confirm: 1; GPR119 counter: -1

Results for CCOc1ccc(-c2[nH]nc3c2C(c2ccccc2F)C(C#N)=C(N)O3)c(OCC)c1 (stereo unspecified) ?
TEAD-YAP inh: 1; MITF inh: 10; FBW7 act: 0; GPR151 activ: 7.1*; GPR151 confirm: -1; GPR119 counter: 6

Results for Cc1ccc(CNC(=O)c2cnc3c(c(C)nn3-c3ccc(F)cc3)c2Cl)cc1 ?
TEAD-YAP inh: 1; MITF inh: -15; FBW7 act: 0; GPR151 activ: 0

What do the screens show for `CC(=O)c1ccc(NC2=C(N3CCCCC3)C(=O)c3ccccc3C2=O)cc1`?
TEAD-YAP inh: -4; MITF inh: 3; FBW7 act: 0; GPR151 activ: -2

Results for COc1cc(C(=O)Nc2ccccc2C(=O)Nc2cccc(C(=O)O)c2)cc(OC)c1OC ?
TEAD-YAP inh: 1; MITF inh: 1; FBW7 act: 0; GPR151 activ: 0

What do the screens show for `COC(=O)C1=C(C)Nc2ncnn2C1c1cccc(OC)c1` (stereo unspecified)?
TEAD-YAP inh: -2; MITF inh: 19; FBW7 act: 0; GPR151 activ: 1

What do the screens show for `COc1ccc(/C=C2\SC(=Nc3ccccc3OC)N(c3ccccc3OC)C2=O)cc1`?
TEAD-YAP inh: -3; MITF inh: -9; FBW7 act: 0; GPR151 activ: 0

Results for Cc1nc(N2CCCC2C(=O)NCc2ccccc2Cl)nc2ccccc12 (stereo unspecified) ?
TEAD-YAP inh: 6; MITF inh: -6; FBW7 act: 0; GPR151 activ: 1

Results for O=C(O)CC1c2ccccc2CCN1S(=O)(=O)c1ccccc1 (stereo unspecified) ?
TEAD-YAP inh: 11; MITF inh: -1; FBW7 act: 0; GPR151 activ: 1

How did CN(C)c1ccc(/C=N\Nc2nc(-c3cccc([N+](=O)[O-])c3)cs2)cc1 do in these assays?
TEAD-YAP inh: 2; MITF inh: -4; FBW7 act: 0; GPR151 activ: 0

How did COc1cc(/C=c2\s/c(=C\C(=O)C(C)(C)C)[nH]c2=O)ccc1O do in these assays?
TEAD-YAP inh: 6; MITF inh: -8; FBW7 act: 0; GPR151 activ: 0

How did Nc1cccc(-c2nc(NCc3nc4ccccc4[nH]3)c3[nH]cnc3n2)c1 do in these assays?
TEAD-YAP inh: 0; MITF inh: 6; FBW7 act: 0; GPR151 activ: -1

Results for CC(=O)n1cc(/C=c2\sc3nc4cc(C)c(C)cc4n3c2=O)c(-c2ccc(F)cc2)n1 ?
TEAD-YAP inh: -7; MITF inh: -12; FBW7 act: 0; GPR151 activ: 6.1*; GPR151 confirm: 1; GPR119 counter: -7

What do the screens show for `N#Cc1c(SCC(=O)O)nc(N2CCCCC2)c2c1CCCC2`?
TEAD-YAP inh: 5; MITF inh: -1; FBW7 act: 0; GPR151 activ: 0

Results for O=CN1CCN(Cc2ccc(Cl)cc2)CC1 ?
TEAD-YAP inh: 12; MITF inh: 50; FBW7 act: 0; GPR151 activ: 1

Results for O=C(c1cccs1)N1CCN2C(=O)[C@@H]3CSCN3C(=O)[C@H]2C1 ?
TEAD-YAP inh: -2; MITF inh: 17; FBW7 act: 0; GPR151 activ: 1

How did CC(=O)Oc1ccccc1-c1nc2s/c(=C/c3ccc(-c4ccccc4[N+](=O)[O-])o3)c(=O)n2n1 do in these assays?
TEAD-YAP inh: -11; MITF inh: 2; FBW7 act: 0; GPR151 activ: -1

How did NCc1cccc(CNC(=O)c2c[nH]c3cc(-c4cn[nH]c4)ccc23)c1 do in these assays?
TEAD-YAP inh: -12; MITF inh: -11; FBW7 act: 0; GPR151 activ: 5.1*; GPR151 confirm: -2; GPR119 counter: -7

What do the screens show for `CC(C)n1c(C(F)(F)F)nc2ccccc21`?
TEAD-YAP inh: 6; MITF inh: 10; FBW7 act: 0; GPR151 activ: 5.2*; GPR151 confirm: 2; GPR119 counter: 9

What do the screens show for `CCOC(=O)C1(C)C/C(=N\N)C(=O)N1c1ccc(Cl)cc1` (stereo unspecified)?
TEAD-YAP inh: -2; MITF inh: -11; FBW7 act: 0; GPR151 activ: 1

What do the screens show for `COCC1CCCCN1Cc1c(C(=O)N2CCCN(C)CC2)nc2sccn12` (stereo unspecified)?
TEAD-YAP inh: 6; MITF inh: 3; FBW7 act: 0; GPR151 activ: 15*; GPR151 confirm: 0; GPR119 counter: 6

How did CCCNc1nc(-c2c(C)noc2C)nc2c1ncn2C1CCCCC1 do in these assays?
TEAD-YAP inh: -46; MITF inh: -1; FBW7 act: 0; GPR151 activ: 5.5*; GPR151 confirm: 0; GPR119 counter: -4

Results for COc1ccc(NC(=O)C(C)NS(=O)(=O)c2ccc(C)cc2)cc1OC (stereo unspecified) ?
TEAD-YAP inh: 1; MITF inh: 21; FBW7 act: 0; GPR151 activ: 13*; GPR151 confirm: 0; GPR119 counter: 5

What do the screens show for `O=C(Cn1cc(S(=O)(=O)c2ccccc2)c(=O)c2ccccc21)Nc1ccc(F)cc1`?
TEAD-YAP inh: 3; MITF inh: -1; FBW7 act: 0; GPR151 activ: 1

How did COc1ccccc1-c1ccc(=O)n(CC(=O)NCc2ccccc2)n1 do in these assays?
TEAD-YAP inh: -10; MITF inh: 21; FBW7 act: 0; GPR151 activ: -1

What do the screens show for `CCCCCCC(=O)Oc1ccc2cc(OC(=O)CCCCCC)ccc2c1`?
TEAD-YAP inh: -2; MITF inh: 1; FBW7 act: 0; GPR151 activ: 0

How did O=C(CCn1c(=O)oc2ccccc21)N1CCc2c(nc(N3CCCC3)[nH]c2=O)C1 do in these assays?
TEAD-YAP inh: 6; MITF inh: 10; FBW7 act: 0; GPR151 activ: 5.1*; GPR151 confirm: 0; GPR119 counter: 4
